Paper PMC11062922 (Nature Chemical Biology, 2023)
Read-outs that look alike come from different tables or passages of the source.

How the values were obtained:
Design in all cases: species or system human, MV4-11 + K-562 + COLO205 + SK-N-BE2 + OVCAR-8
[1] = system: BCR; details: read-out: apparent Kd; compound concentrations:100 nM and 1000 nM (sheet 'Samples'); n = 1
[2] = system: GAK; details: read-out: apparent Kd; compound concentrations:100 nM and 1000 nM (sheet 'Samples'); n = 1
[3] = system: MAPK10; details: read-out: apparent Kd; compound concentrations:100 nM and 1000 nM (sheet 'Samples'); n = 1
[4] = system: MAPK9; details: read-out: apparent Kd; compound concentrations:100 nM and 1000 nM (sheet 'Samples'); n = 1
[5] = system: NQO2; details: read-out: apparent Kd; compound concentrations:100 nM and 1000 nM (sheet 'Samples'); n = 1
[6] = system: PIK3CD; details: read-out: apparent Kd, n = 1
[7] = system: PRKD1; details: read-out: apparent Kd; compound concentrations:100 nM and 1000 nM (sheet 'Samples'); n = 1
[8] = system: PRKD2; details: read-out: apparent Kd; compound concentrations:100 nM and 1000 nM (sheet 'Samples'); n = 1
[9] = system: PRKD3; details: read-out: apparent Kd; compound concentrations:100 nM and 1000 nM (sheet 'Samples'); n = 1
[10] = system: RIPK2; details: read-out: apparent Kd; compound concentrations:100 nM and 1000 nM (sheet 'Samples'); n = 1
[11] = system: SIK3; details: read-out: apparent Kd; compound concentrations:100 nM and 1000 nM (sheet 'Samples'); n = 1
[12] = system: STK16; details: read-out: apparent Kd; compound concentrations:100 nM and 1000 nM (sheet 'Samples'); n = 1
[13] = system: TGFBR1; details: read-out: apparent Kd; compound concentrations:100 nM and 1000 nM (sheet 'Samples'); n = 1
[14] = system: TGFBR2; details: read-out: apparent Kd; compound concentrations:100 nM and 1000 nM (sheet 'Samples'); n = 1
[15] = system: TNIK; details: read-out: apparent Kd, n = 1
[16] = system: ZAK; details: read-out: apparent Kd; compound concentrations:100 nM and 1000 nM (sheet 'Samples'); n = 1
[17] = system: BMP2K; details: read-out: apparent Kd; compound concentrations: 100 nM and 1000 nM (sheet 'Samples'), CATDS: 0.35520277596049099; n = 1
[18] = system: MYLK3; details: read-out: apparent Kd; compound concentrations: 100 nM and 1000 nM (sheet 'Samples'), CATDS: 0.39880703654606497; n = 1
[19] = system: AURKB; details: read-out: apparent Kd, compound concentrations: 100 nM and 1000 nM (sheet 'Samples'), n = 1
[20] = system: FECH; details: read-out: apparent Kd; compound concentrations: 100 nM and 1000 nM (sheet 'Samples'), CATDS: 9.1141958763267306E-2; n = 1
[21] = system: FRK; details: read-out: apparent Kd; compound concentrations: 100 nM and 1000 nM (sheet 'Samples'), CATDS: 0.20541048122338901; n = 1
[22] = system: HCK; details: read-out: apparent Kd; compound concentrations: 100 nM and 1000 nM (sheet 'Samples'), CATDS: 0.153376634791901; n = 1
[23] = system: LCK; details: read-out: apparent Kd; compound concentrations: 100 nM and 1000 nM (sheet 'Samples'), CATDS: 0.126638477949608; n = 1
[24] = system: LYN; details: read-out: apparent Kd; compound concentrations: 100 nM and 1000 nM (sheet 'Samples'), CATDS: 0.11348132537540701; n = 1
[25] = system: MAP2K5; details: read-out: apparent Kd; compound concentrations: 100 nM and 1000 nM (sheet 'Samples'), CATDS: 9.4476183920835705E-2; n = 1
[26] = system: TNK2; details: read-out: apparent Kd; compound concentrations: 100 nM and 1000 nM (sheet 'Samples'), CATDS: 0.38594497215225099; n = 1
[27] = system: DCTPP1; details: read-out: apparent Kd; compound concentrations: 100 nM and 1000 nM (sheet 'Samples'), CATDS: 8.7325060780524003E-2; n = 1
[28] = system: DDR2; details: read-out: apparent Kd; compound concentrations: 100 nM and 1000 nM (sheet 'Samples'), CATDS: 8.3380311484054601E-2; n = 1
[29] = system: FLT3; details: read-out: apparent Kd; compound concentrations: 100 nM and 1000 nM (sheet 'Samples'), CATDS: 0.108927417624357; n = 1
[30] = system: FLT4; details: read-out: apparent Kd; compound concentrations: 100 nM and 1000 nM (sheet 'Samples'), CATDS: 9.3314690514963106E-2; n = 1
[31] = system: PDGFRB; details: read-out: apparent Kd; compound concentrations: 100 nM and 1000 nM (sheet 'Samples'), CATDS: 0.111791794909036; n = 1
[32] = system: PI4KB; details: read-out: apparent Kd; compound concentrations: 100 nM and 1000 nM (sheet 'Samples'), CATDS: 0.119169210644034; n = 1
[33] = system: TAOK1; details: read-out: apparent Kd; compound concentrations: 100 nM and 1000 nM (sheet 'Samples'), CATDS: 9.5219877084068302E-2; n = 1
[34] = compound concentrations:100 nM and 1000 nM (sheet 'Samples')

CN(C)CCOc1ccc(-c2cc(-c3c[nH]nc3-c3ccccn3)ccn2)cc1 [GW835314X]
potency estimated from few doses [1]: 668 nM
potency estimated from few doses [2]: 151 nM
potency estimated from few doses [3]: 1410 nM
potency estimated from few doses [4]: 2050 nM
potency estimated from few doses [5]: 176 nM
potency estimated from few doses [6, 34]: 145 nM
potency estimated from few doses [7]: 161 nM
potency estimated from few doses [8]: 55.4 nM
potency estimated from few doses [9]: 52.8 nM
potency estimated from few doses [10]: 219 nM
potency estimated from few doses [11]: 1800 nM
potency estimated from few doses [12]: 1740 nM
potency estimated from few doses [13]: 1.84 nM
potency estimated from few doses [14]: 149 nM
potency estimated from few doses [15, 34]: 679 nM
potency estimated from few doses [16]: 1820 nM

Nc1cccc(-c2ccc3c(N)n[nH]c3c2)c1 [GSK2193613A]
potency estimated from few doses [17]: 1270 nM
potency estimated from few doses [18]: 1020 nM
potency estimated from few doses ([15]; compound concentrations: 100 nM and 1000 nM (sheet 'Samples'), CATDS: 0.27194394843596698): 2310 nM

Cc1ccc(C(=O)Nc2ccc(Nc3ccnc4cc(-c5nccs5)ccc34)cc2O)cc1.Cl [GW494702A]
potency estimated from few doses ([19]; CATDS: 8.5065344981926597E-2): 1430 nM
potency estimated from few doses [20]: 1090 nM
potency estimated from few doses [21]: 152 nM
potency estimated from few doses [22]: 267 nM
potency estimated from few doses [23]: 412 nM
potency estimated from few doses [24]: 547 nM
potency estimated from few doses [25]: 956 nM
potency estimated from few doses [26]: 55.9 nM

Cn1ccc2ncnc(Oc3ccc(NC(=O)Nc4ccccc4)cc3)c21 [TPKI-69]
potency estimated from few doses ([19]; CATDS: 0.138800296841457): 695 nM
potency estimated from few doses [27]: 2030 nM
potency estimated from few doses [28]: 2350 nM
potency estimated from few doses [29]: 1150 nM
potency estimated from few doses [30]: 1680 nM
potency estimated from few doses [31]: 1080 nM
potency estimated from few doses [32]: 943 nM
potency estimated from few doses ([6]; compound concentrations: 100 nM and 1000 nM (sheet 'Samples'), CATDS: 0.38237858605116598): 142 nM
potency estimated from few doses [33]: 1600 nM

COc1ccc(Nc2nccc(N3CCC(NC(=O)c4cccc(C#N)c4)C3)n2)cc1 (centres unmarked) [GSK1379730A]
potency estimated from few doses ([19]; CATDS: 0.359402067500939): 1450 nM
potency estimated from few doses ([6]; compound concentrations: 100 nM and 1000 nM (sheet 'Samples'), CATDS: 0.82128719253375804): 177 nM
